Key:
Conditions in all cases: concentration: 1 μM,replicates: in singlicate; n = 1
DYRK1B = test system: DYRK1B
DYRK2 = test system: DYRK2
EGFR = test system: EGFR
EIF2AK1 = test system: EIF2AK1
EPHA1 = test system: EPHA1
EPHA2 = test system: EPHA2
EPHA3 = test system: EPHA3
EPHA4 = test system: EPHA4
EPHA5 = test system: EPHA5
EPHA6 = test system: EPHA6
EPHA7 = test system: EPHA7
EPHA8 = test system: EPHA8
EPHB1 = test system: EPHB1
EPHB2 = test system: EPHB2
EPHB3 = test system: EPHB3
EPHB4 = test system: EPHB4
EPHB6 = test system: EPHB6
ERBB2 = test system: ERBB2
ERBB3 = test system: ERBB3
ERBB4 = test system: ERBB4
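Note: KINOMEscan kinase panel screen.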

SMILES	%Inh (DYRK1B) [%]	%Inh (DYRK2) [%]	%Inh (EGFR) [%]	%Inh (EIF2AK1) [%]	%Inh (EPHA1) [%]	%Inh (EPHA2) [%]	%Inh (EPHA3) [%]	%Inh (EPHA4) [%]	%Inh (EPHA5) [%]	%Inh (EPHA6) [%]	%Inh (EPHA7) [%]	%Inh (EPHA8) [%]	%Inh (EPHB1) [%]	%Inh (EPHB2) [%]	%Inh (EPHB3) [%]	%Inh (EPHB4) [%]	%Inh (EPHB6) [%]	%Inh (ERBB2) [%]	%Inh (ERBB3) [%]	%Inh (ERBB4) [%]
CNC(=O)c1ccccc1Nc1nc(Nc2cccc(CS(C)(=O)=O)c2)ncc1C.O=CO [GSK1520489]	83	97	99	0	99.6	99.1	91.8	88	93	90	96.6	96.2	99.9	88	9	91.6	92.8	92.1	3	98.2
Cc1ccc2c(-c3ccnc(Nc4ccc(C(F)(F)F)cc4)n3)cnn2n1 [GW819776]	65	29	0	0	0	0	0	8	1	8	0	6	14	0	7	0	14	0	0	5
CCn1c(-c2nonc2N)nc2cncc(Br)c21 [SB-738004]	29	73	15	0	0	41	29	16	0	4	0	0	0	12	0	13	29	60	43	11
CCCC(=O)Nc1n[nH]c2ncccc12 [SB-601436]	0	2	11	0	8	0	0	14	0	25	0	0	0	0	12	16	0	0	0	0
CCOC(=O)N1CCC(n2cnc(-c3ccc(F)cc3)c2-c2ccnc(N)n2)CC1 [SB-219952]	30	21	32	19	9	13	14	9	0	12	1	0	0	7	11	4	30	5	21	21
Cn1cc(-c2cccc3c(N)c(C(N)=O)nnc23)cn1	8	70	22	18	0	0	24	0	14	17	6	13	4	12	11	5	16	14	27	0
Cc1cccc2c(-c3ccncc3)c(-c3ccc(F)cc3)nn12.Cl [GW461487]	0	10	19	0	3	5	0	0	0	6	9	16	5	94.5	7	0	26	1	0	16
CC(=O)c1c(-c2ccncc2)[nH]c(-c2ccncc2)c1C [GW493036]	100	92.3	37	17	19	6	0	0	0	0	1	6	12	0	3	18	0	0	17	34
Cc1n[nH]c2cc(Nc3ccnc(Nc4cccc(CN5CCOCC5)c4)n3)ccc12 [GW682569]	4	25	22	0	52	14	25	17	0	17	0	9	19	13	12	11	87	27	12	43
Nc1nccc(-c2ccc3c(N)n[nH]c3c2)n1 [GSK1034945]	75	93.1	24	4	11	0	0	0	0	0	6	13	30	19	16	6	2	6	0	25
COc1cc2c(Nc3ccc(NC(=O)c4ccccc4)cc3)ncnc2cc1OCCCN1CCOCC1 [GSK301329]	0	35	90	4	3	4	0	7	0	5	6	12	20	0	5	2	79	72	0	85
C[C@@H]1CNc2c(sc3ccc4nc(-c5ccc(O)cc5)ccc4c23)C(=O)N1	98.1	24	11	0	0	0	14	0	11	5	0	0	5	12	0	0	9	26	0	6
O=C(Nc1ccc(Oc2ccc3nc(NC(=O)C4CC4)cn3n2)c(F)c1)c1cccn(-c2ccccc2)c1=O	30	0	13	0	51	74	0	26	11	37	0	79	39	60	6	35	77	15	30	1
FC(F)(F)c1cc(Br)cc(Nc2nccc(-c3cnn4ncccc34)n2)c1 [GW810578]	98.3	47	16	0	11	0	7	15	26	18	0	0	0	9	17	0	48	0	1	0
CC(C)S(=O)(=O)N1CCN(Cc2ccc3c(c2)nc(NC(=O)c2ccsc2)n3C[C@H](O)c2ccccc2)CC1 [GW635815]	70	21	20	1	0	0	11	15	0	7	10	19	35	16	15	14	0	0	0	0
CN(c1cccc(CNc2nc(Nc3ccc4c(c3)CC(=O)N4)ncc2C(F)(F)F)c1)S(C)(=O)=O	57	28	3	0	3	0	22	1	0	0	33	0	20	14	1	5	56	26	0	6
Cn1ccc2ncnc(Oc3ccc(NC(=O)Nc4cccc(C(F)(F)F)c4)c(Cl)c3)c21	49	0	5	0	54	94.5	97.6	88	84	99.7	82	99.5	70	92.9	66	64	90	29	5	12

SMILES	%Inh (DYRK1B) [%]	%Inh (DYRK2) [%]	%Inh (EGFR) [%]	%Inh (EIF2AK1) [%]	%Inh (EPHA1) [%]	%Inh (EPHA2) [%]	%Inh (EPHA3) [%]	%Inh (EPHA4) [%]	%Inh (EPHA5) [%]	%Inh (EPHA6) [%]	%Inh (EPHA7) [%]	%Inh (EPHA8) [%]	%Inh (EPHB1) [%]	%Inh (EPHB2) [%]	%Inh (EPHB3) [%]	%Inh (EPHB4) [%]	%Inh (EPHB6) [%]	%Inh (ERBB2) [%]	%Inh (ERBB3) [%]	%Inh (ERBB4) [%]
c1ccc(Oc2ccc(Nc3ccnc4ccc(-c5ccccn5)cc34)cc2)cc1 [GW407034]	0	0	82	0	31	13	0	7	90.6	2	0	14	0	5	1	13	49	90.3	89	88
CN1CCN(CCCNc2nccc(-c3c(-c4ccc(F)cc4)nn4cc(C(N)=O)ccc34)n2)CC1 [GW622475]	100	19	38	8	51	28	31	0	0	21	8	26	35	26	0	20	44	24	0	63
O=C(Nc1cccc(C(F)(F)F)c1)c1cccc(Oc2ccc3nccn3n2)c1	14	6	13	0	7	42	11	17	11	10	5	27	20	9	12	23	12	0	40	0
CC(=O)Nc1ccc(-c2cc3ncnc(SCC(=O)O)c3s2)cc1	22	39	2	0	28	0	0	19	7	22	0	0	0	10	22	23	84	6	8	3
Cl.Nc1n[nH]c2cc(-c3ccccn3)ccc12 [GSK2189892]	10	22	38	0	7	23	0	1	0	0	0	0	4	0	4	0	18	9	0	0
NC(=O)Nc1sc(-c2ccc(F)cc2)cc1C(N)=O [GW789449]	52	25	23	0	60	25	0	14	7	11	0	0	24	0	14	20	64	15	54	3
COc1ccc(Nc2nccc(N3CCC(NC(=O)c4cccc(C#N)c4)C3)n2)cc1 (stereo not drawn) [GSK1379730]	39	0	29	0	27	0	0	0	12	0	3	18	0	0	3	0	0	0	0	0
COc1cc2ncn(-c3cc(OCC4CCCCC4)c(C(N)=O)s3)c2cc1OC [GSK204559]	11	33	38	1	3	4	14	10	0	11	17	29	10	0	21	8	64	0	0	0
CS(=O)c1ccc(-c2coc3ccc(-c4n[nH]c(=O)o4)cc23)cc1 (stereo not drawn)	68	10	0	3	0	0	0	0	0	0	0	0	0	12	0	0	25	0	13	5
CC(C)c1nc(-c2cccc(NS(=O)(=O)c3ccccc3)c2)c(-c2ccnc(Nc3ccc4c(c3)CN(C)CC4)n2)s1 [GSK1649598]	20	23	84	95.1	93.2	33	44	21	0	66	13	80	34	0	0	11	98.5	86	97.7	98.8
Cc1ccn2nc(-c3ccc(F)cc3)c(-c3ccncc3)c2c1.Cl [GW457859]	10	0	49	8	2	83	19	0	0	4	0	0	0	0	2	3	8	64	24	32
Cn1ccc2ncnc(Oc3ccc(NC(=O)Nc4ccnc(C(F)(F)F)c4)c(Cl)c3)c21	53	0	3	0	0	0	10	29	0	80	6	14	5	28	25	20	36	20	0	0
CSc1nccc(-c2c(-c3ccc(F)cc3)ncn2CCCN2CCOCC2)n1.Cl [SB-217146]	12	12	0	0	0	0	0	7	0	0	0	0	11	0	0	0	0	7	0	0
O=C(Nc1cccc(Oc2ccc3nccn3n2)c1)Nc1cccc(C(F)(F)F)c1	26	8	23	0	21	75	8	51	11	15	0	92.6	3	39	11	16	40	22	45	0
COc1cccc(CNC(=O)NC2CCN(c3ccnc(Nc4cc(OC)c(OC)c(OC)c4)n3)C2)c1 (stereo not drawn) [GSK1379765]	17	9	28	0	11	30	0	3	0	15	6	13	13	0	20	8	92.6	17	28	38
O=C(NOCC1CC1)c1cc(Br)c(F)c(F)c1Nc1ccc(I)cc1Cl	17	0	0	0	0	0	0	0	0	0	0	0	5	5	0	0	0	44	0	0

From paper PMC5540273 (PLoS ONE, 2017)
